The values below come from PubChem BioAssay (Tox21).

A short description of assay [1]: Nuclear factor erythroid 2-related factor 2/antioxidant responsive element (Nrf2/ARE) small molecule agonists: qHTS cell viability counter screen in human keratinocytes (AID 1919968; active means well fitted curve in the direction sought with a large enough effect in the repeat runs; an effect the other way counts as inactive or inconclusive; further: nearly all actives have a fitted effect of over 55% in size; further: potency means the concentration at half of the fitted maximal effect). A digest of the protocol:
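In human HaCaT keratinocytes stably expressing an ARE-driven luciferase, compound exposure lasted 23 h at 37 C under 5% CO2. Viable cells are quantified with a protease-based fluorogenic reagent (CellTiter-Fluor) read 1 h after addition.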

Assay [2] in a line: Nuclear factor erythroid 2-related factor 2/antioxidant responsive element (Nrf2/ARE) small molecule agonists: luciferase reporter gene qHTS assay in human keratinocytes (AID 1919969; further: nearly all actives have a fitted effect of over 35% in size). (In general: A reporter such as luciferase makes a cellular process visible.)
Assay [3] concerns the target Gonadotropin-releasing hormone receptor (Homo sapiens) (UniProt P30968). Briefly: Human gonadotropin-releasing hormone receptor (GnRHR) small molecule agonists, calcium flux assay in GnRHR-HEK293 cells (AID 1920063). Further: nearly all actives have a fitted effect of over 35% in size. A digest of the protocol:
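Intracellular calcium rise is the read-out: engineered human GnRHR HEK293 cells, dye-loaded, are exposed to DMSO-dissolved compounds and fluorescence at Ex/Em 480/540 is tracked for 3 min.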

The target in assay [4] is KiSS-1 receptor (Homo sapiens) (UniProt Q969F8). Description: Human kisspeptin (KISS1R) small molecule agonists, calcium flux assay in KISS1R-HEK293 cells (AID 1920064; active means well fitted curve in the direction sought with a large enough effect in the repeat runs; an effect the other way counts as inactive or inconclusive). A digest of the protocol: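 Concentration-response testing used 15 concentrations in triplicate on human KISS1R-expressing HEK293 cells. Calcium-dependent fluorescence (Ex/Em 480/540) was followed kinetically for 3 min after compound transfer.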
On the technique in general: A change in cytosolic calcium serves as a functional read-out for many receptors and channels.

A short description of assay [5]: G protein-coupled receptor (GPCR) small molecule agonists, calcium flux assay: HEK293 wild type cell line counter screen (AID 1920065). A digest of the protocol: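 Fluorescence intensity signals activation. After overnight (18 h) culture and a 1 h calcium dye load at 37 C, compounds are added by pin tool and the plate read at 480/540 nm for 3 min in 1 s steps.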

A short description of assay [6]: p53 small molecule agonists, cell-based qHTS assay with human liver microsomes (AID 1963577).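 Further: p53 response element beta-lactamase reporter cells with liver microsomes plus NADPH.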 A digest of the protocol:
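Reporter activation was measured by LiveBLAzer fluorescence intensity in p53RE-bla cells, which had been exposed to compounds for 16 h at 37 C alongside 0.5 mg/mL human liver microsomes and 0.5 mg/mL NADPH (final concentrations).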

The nature of assay [7]: p53 small molecule agonists, cell-based qHTS assay with rat liver microsomes (AID 1963578). A digest of the protocol: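 Compound in DMSO added to p53RE-bla cells 5 h post-plating; rat microsomes/NADPH 0.5 mg/mL final; 16 h, 37 C; LiveBLAzer 2 h RT.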
Assay [8] can be described thus: p53 small molecule agonists, cell-based qHTS assay with human liver microsomes: qHTS cell viability counter screen (AID 1963579). Further: nearly all actives have a fitted effect of over 45% in size. A digest of the protocol:
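HLM-supplemented (0.5 mg/mL final) and NADPH-supplemented (0.5 mg/mL final) p53RE-bla cultures, 4,000 cells per well, were dosed with compounds in DMSO for 16 h at 37 C; luminescent ATP detection (CellTiter-Glo, 30 min, room temperature) quantified surviving cells.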
In general terms: Quantitative high-throughput screening tests each substance at several concentrations.

Assay [9] can be described thus: p53 small molecule agonists, cell-based qHTS assay with rat liver microsomes: qHTS cell viability counter screen (AID 1963580). Further: nearly all actives have a fitted effect of over 45% in size. A digest of the protocol:
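Luminescent ATP readout (CellTiter-Glo, 30 min at room temperature) reports viability of p53RE-bla HCT-116 cells after 16 h at 37 C with test compounds under metabolic activation by rat liver microsomes and NADPH at 0.5 mg/mL final each.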

A short description of assay [10]: p53 small molecule agonists, cell-based qHTS assay (AID 1963582; active means well fitted activation curve with a large enough effect in the signal ratio in the repeat runs, not every such curve was filed as active; the % refers to the signal ratio). A digest of the protocol: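 After plating, p53RE-bla cells sat 5 h in the incubator; compounds or DMSO vehicle were pinned in; a 16 h incubation at 37 C followed; FRET substrate was added and, 2 h later at RT, fluorescence was measured.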
For assay [11], the target named is 5-hydroxytryptamine receptor 2A (Homo sapiens) (UniProt P28223). Description: 5-hydroxytryptamine receptor 2A (HTR2A) small molecule antagonists, cell-based qHTS assay (AID 1963586). Further: nearly all actives have a fitted effect of over 45% in size. A digest of the protocol: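 CHO cells stably expressing human HTR2A were plated for 18 h at 37 C, then loaded with calcium dye for 1 h. Compounds were preincubated 5 min at room temperature before DOI (4 nM solution) was added. Kinetic fluorescence was read for 3 min.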

Assay [12] deals with Muscarinic acetylcholine receptor M1 (Homo sapiens) (UniProt P11229). Briefly: Cholinergic receptor muscarinic 1 (CHRM1) small molecule antagonists, cell-based qHTS assay (AID 1963588). Further: nearly all actives have a fitted effect of over 40% in size. A digest of the protocol:
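Compounds were tested at 15 concentrations in three independent runs. Dye-loaded CHRM1-CHO cells were exposed 5 min at room temperature before stimulation by acetylcholine added at 50nM. Intracellular calcium was read kinetically on FDSS for 3 min.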

Assay [13] shares this target. Description: Cholinergic receptor muscarinic 1 (CHRM1) small molecule agonists, cell-based qHTS assay (AID 1963589). Further: nearly all actives have a fitted effect of over 35% in size. A digest of the protocol:
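Fluorescent calcium dye reports M1 activation in stably transfected CHO cells. Compounds, 15 concentrations, added after 1 h dye loading at 37 C; kinetic reading at 1 sec intervals.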

A short description of assay [14]: cAMP Responsive Elements (CRE) small molecule antagonists, cell-based qHTS assay (AID 1963591; active means well fitted inhibition curve with a large enough effect in the signal ratio in the repeat runs, not every such curve was filed as active; the % refers to the signal ratio). A digest of the protocol: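 Stimulation used NKH477 at a final 0.25 uM for 3 h in compound-treated CRE-bla HEK293T cells, seeded 18 h beforehand. Reporter activity was measured with LiveBLAzer B/G FRET substrate after 2 h at room temperature.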
The target of assay [15] is Beta-2 adrenergic receptor (Homo sapiens) (UniProt P07550). Description: Adrenergic beta2 receptor (ADRB2) small molecule antagonists, cell-based qHTS assay (AID 1963592). Further: series mostly up to about 92 µM; nearly all actives have a fitted effect of over 50% in size. A digest of the protocol:
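Assay format: CHO-ADRB2 cells, 18-20hr seeding at 37C/5% CO2, then compound plus 1nM isoproterenol agonist mix for 0.5hr RT. Homogeneous time-resolved fluorescence cAMP detection after 1hr, expressed as 665/615 nm ratio.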

For assay [16] the target is unchanged. Briefly: Adrenergic beta2 receptor (ADRB2) small molecule agonists, cell-based qHTS assay (AID 1963593).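 Further: CHO cells stably overexpressing human ADRB2.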 A digest of the protocol:
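CHO cells stably over-expressing ADRB2 were plated overnight at 37C, then dosed with compounds plus a stimulation mix containing 100uM IBMX and 25uM Ro-20-1724 for 0.5hr at room temperature. cAMP was measured by HTRF competition, 1hr.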

For assay [17], the target named is D(2) dopamine receptor (Homo sapiens) (UniProt P14416). Briefly: Dopamine D2 receptor (DRD2) small molecule agonists, cell-based qHTS assay (AID 1963594). Further: nearly all actives have a fitted effect of over 35% in size. A digest of the protocol: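 HEK293 cells stably expressing DRD2 were cultured 24 h at 37 C, then given Ro20-1724 (0.1 mM final) and compounds for 10 min at room temperature. NKH477 (200nM) was then added for 30 min. cAMP was read by HTRF.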

In assay [18] the target is 5-hydroxytryptamine receptor 2A (Homo sapiens) (UniProt P28223). Briefly: 5-hydroxytryptamine receptor 2A (HTR2A) small molecule agonists, cell-based qHTS assay (AID 1963587). Further: nearly all actives have a fitted effect of over 30% in size. A digest of the protocol: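 HTR2A-CHO cells, plated 18 h at 37 C/5% CO2, dye-loaded 1 h at 37 C; compounds in DMSO added by pin tool (agonist mode). Intracellular calcium flux read as kinetic fluorescence on FDSS over 2 min at 1 s intervals.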

The nature of assay [19]: cAMP Responsive Elements (CRE) small molecule agonists, cell-based qHTS assay (AID 1963590). A digest of the protocol:
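Compound exposure lasted 3 h at 37 C/5% CO2 in CRE-bla HEK 293T cells grown in assay medium with 10% dialyzed FBS and 25 mM HEPES. Reporter signal came from LiveBLAzer B/G FRET substrate, 2 h, room temperature.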

Assay [20] concerns the target D(2) dopamine receptor (Homo sapiens) (UniProt P14416). Briefly: Dopamine D2 receptor (DRD2) small molecule antagonists, cell-based qHTS assay (AID 1963595; active means well fitted inhibition curve with a large enough effect in the signal ratio in the repeat runs, with a control signal flat; the % refers to the signal ratio). A digest of the protocol:
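Antagonist mode in DRD2-HEK293 cells: after compound addition with 0.1 mM Ro20-1724, cells received quinpirole (12 nM) and NKH477 (200 nM) for 30 min at room temperature; HTRF cAMP read after 1 h detection.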

A number with no mark means an inactive call. Inconclusive results are not listed. Active and inactive are the calls of the source. Unless noted, the call rests on the fitted dose curve.

Sequence of Muscarinic acetylcholine receptor M1 (Homo sapiens) (P11229 whole entry, looked up): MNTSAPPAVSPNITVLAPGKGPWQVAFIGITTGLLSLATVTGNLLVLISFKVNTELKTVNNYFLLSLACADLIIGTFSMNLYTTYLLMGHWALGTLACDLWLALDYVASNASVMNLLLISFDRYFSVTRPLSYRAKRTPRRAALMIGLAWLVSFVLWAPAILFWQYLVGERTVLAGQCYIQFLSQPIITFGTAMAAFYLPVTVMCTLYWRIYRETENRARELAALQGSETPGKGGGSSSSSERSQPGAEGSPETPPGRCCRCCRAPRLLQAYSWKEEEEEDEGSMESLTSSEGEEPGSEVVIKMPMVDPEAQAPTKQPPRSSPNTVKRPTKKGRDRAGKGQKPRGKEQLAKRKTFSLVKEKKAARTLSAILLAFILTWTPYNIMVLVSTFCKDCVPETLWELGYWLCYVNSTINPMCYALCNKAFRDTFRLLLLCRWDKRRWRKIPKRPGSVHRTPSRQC
Sequence of 5-hydroxytryptamine receptor 2A (Homo sapiens) (P28223 whole entry, looked up): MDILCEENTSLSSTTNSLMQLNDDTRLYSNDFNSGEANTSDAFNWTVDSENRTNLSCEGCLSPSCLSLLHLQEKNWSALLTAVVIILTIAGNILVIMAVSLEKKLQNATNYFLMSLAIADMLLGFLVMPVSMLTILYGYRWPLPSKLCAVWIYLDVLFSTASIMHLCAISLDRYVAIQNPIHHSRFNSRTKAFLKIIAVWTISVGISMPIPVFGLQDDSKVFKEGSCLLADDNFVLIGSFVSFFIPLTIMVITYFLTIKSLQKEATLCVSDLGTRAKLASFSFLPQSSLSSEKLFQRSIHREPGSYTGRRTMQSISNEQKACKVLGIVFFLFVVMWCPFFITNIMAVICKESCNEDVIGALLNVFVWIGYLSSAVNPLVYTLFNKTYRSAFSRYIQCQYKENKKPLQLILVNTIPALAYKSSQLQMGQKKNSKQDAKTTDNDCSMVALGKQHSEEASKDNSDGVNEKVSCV
Sequence of KiSS-1 receptor (Homo sapiens) (Q969F8 whole entry, looked up): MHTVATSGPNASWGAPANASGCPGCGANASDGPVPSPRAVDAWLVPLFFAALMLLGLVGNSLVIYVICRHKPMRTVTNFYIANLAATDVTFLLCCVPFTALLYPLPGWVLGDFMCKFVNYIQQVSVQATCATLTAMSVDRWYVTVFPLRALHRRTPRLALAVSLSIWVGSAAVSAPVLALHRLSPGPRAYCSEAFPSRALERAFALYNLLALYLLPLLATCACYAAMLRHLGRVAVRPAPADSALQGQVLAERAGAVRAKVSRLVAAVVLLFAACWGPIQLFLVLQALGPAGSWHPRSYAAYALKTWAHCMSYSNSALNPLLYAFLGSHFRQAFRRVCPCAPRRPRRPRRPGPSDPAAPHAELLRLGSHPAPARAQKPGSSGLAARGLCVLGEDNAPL
Sequence of Beta-2 adrenergic receptor (Homo sapiens) (P07550 whole entry, looked up): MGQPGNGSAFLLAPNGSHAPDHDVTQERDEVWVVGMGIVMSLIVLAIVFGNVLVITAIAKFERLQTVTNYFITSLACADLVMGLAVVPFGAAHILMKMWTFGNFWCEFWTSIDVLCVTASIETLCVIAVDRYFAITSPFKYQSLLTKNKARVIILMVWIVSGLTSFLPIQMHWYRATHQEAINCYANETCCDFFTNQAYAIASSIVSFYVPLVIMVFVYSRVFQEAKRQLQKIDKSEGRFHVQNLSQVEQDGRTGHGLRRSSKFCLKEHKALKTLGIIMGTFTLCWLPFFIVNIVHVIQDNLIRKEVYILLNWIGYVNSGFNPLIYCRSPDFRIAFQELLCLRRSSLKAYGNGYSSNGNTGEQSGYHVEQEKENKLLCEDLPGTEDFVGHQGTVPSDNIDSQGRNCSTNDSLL
Sequence of D(2) dopamine receptor (Homo sapiens) (P14416 whole entry, looked up): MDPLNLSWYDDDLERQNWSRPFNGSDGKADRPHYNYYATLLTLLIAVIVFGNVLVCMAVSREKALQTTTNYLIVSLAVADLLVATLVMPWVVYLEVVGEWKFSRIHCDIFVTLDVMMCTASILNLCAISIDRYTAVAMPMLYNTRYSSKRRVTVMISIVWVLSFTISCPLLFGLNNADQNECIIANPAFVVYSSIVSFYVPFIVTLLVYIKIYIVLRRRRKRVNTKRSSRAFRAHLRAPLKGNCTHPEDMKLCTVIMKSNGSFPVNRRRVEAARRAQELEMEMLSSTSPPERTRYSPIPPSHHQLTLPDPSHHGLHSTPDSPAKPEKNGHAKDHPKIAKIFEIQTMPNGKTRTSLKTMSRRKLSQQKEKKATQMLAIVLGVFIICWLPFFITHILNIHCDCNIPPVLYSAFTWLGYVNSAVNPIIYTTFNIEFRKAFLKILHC
Sequence of Gonadotropin-releasing hormone receptor (Homo sapiens) (P30968 whole entry, looked up): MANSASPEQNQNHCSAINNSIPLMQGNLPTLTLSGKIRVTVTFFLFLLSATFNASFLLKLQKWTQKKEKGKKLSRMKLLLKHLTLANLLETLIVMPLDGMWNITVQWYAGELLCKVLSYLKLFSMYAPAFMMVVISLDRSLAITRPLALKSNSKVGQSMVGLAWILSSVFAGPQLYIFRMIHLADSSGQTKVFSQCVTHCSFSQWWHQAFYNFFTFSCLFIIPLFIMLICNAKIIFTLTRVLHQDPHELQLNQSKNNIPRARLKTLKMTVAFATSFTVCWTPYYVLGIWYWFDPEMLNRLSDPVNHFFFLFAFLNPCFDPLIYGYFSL

For the molecule `CCC1NC(=O)c2cc(S(N)(=O)=O)c(Cl)cc2N1` (stereo not given), the Potency result in assay [1], in assay [2], in assay [3], in [6], in assay [7] and in assay [8] was “inactive” throughout. Moreover, the Potency result in assay [9], in assay [10], in assay [11], in assay [12], in assay [13] and in assay [14] was “inactive” throughout. The Potency entry in assay [15], in [16] and in assay [17] was “inactive” each time. Besides, the result in assay [4] and in assay [5] was inactive.
Turning to `CCOC(=O)CC(CC(=O)OCC)(OC(C)=O)C(=O)OCC`, the Potency entry in assay [1], in [2], in [3], in [6], in [7] and in assay [8] was “inactive” throughout. Further, the Potency result in assay [9], in assay [10], in assay [11], in assay [18], in [13] and in [19] was “inactive” throughout. Further, the Potency result in assay [14], in assay [15], in assay [17] and in assay [20] was “inactive” in each case. Besides, the result in [4] and in assay [5] was inactive.
For `CCCCCCCCCCCCOC(=O)c1ccc(O)cc1`, the Potency in assay [1] is 43.6 µM (active). Further, the Potency entry in [2], in assay [3], in [6], in [7], in assay [8] and in [9] was “inactive” each time. The Potency result in assay [10], in assay [11], in assay [18], in assay [13], in assay [14] and in assay [15] was “inactive” in each case. Further, the Potency result in [16] and in assay [20] was “inactive” in each case. Moreover, the outcome in [4] and in [5] was inactive.
`COc1ccc(-c2coc3cc(O)ccc3c2=O)cc1`: the Potency result in assay [1], in [2], in assay [3], in assay [6], in assay [7] and in assay [8] was “inactive” each time. In addition, the Potency result in assay [9], in [10], in assay [11], in assay [18], in assay [12] and in assay [13] was “inactive” throughout. Further, the Potency entry in [15], in assay [16], in assay [17] and in assay [20] was “inactive” throughout. Further, the result in [4] and in assay [5] was inactive.
With `CCCCCCCCCCCCCCCC[N+](C)(C)CCN(Cc1ccc(OC)cc1)c1ncccn1`, the Potency in assay [1] is 26.6 µM (active). For the same molecule, the Potency result in [2], in assay [3], in assay [6], in [7], in [8] and in assay [9] was “inactive” throughout. The Potency result in assay [10], in [18], in assay [12], in assay [15] and in [17] was “inactive” in each case. For the same molecule, the result in assay [4] and in assay [5] was inactive.
As to `OCC(CO)n1cnc(-c2ccc(F)cc2)c1-c1ccnc(Oc2ccccc2)n1`, the Potency entry in [1], in [2], in [3], in [6], in [7] and in [8] was “inactive” each time. Moreover, the Potency result in [9], in assay [10], in assay [11], in assay [18], in assay [12] and in assay [13] was “inactive” throughout. The Potency entry in [15], in assay [16], in assay [17] and in assay [20] was “inactive” throughout. Also, the result in assay [4] and in [5] was inactive.
For `CCNS(=O)(=O)c1ccc(C)cc1`, the Potency entry in [1], in [2], in [3], in assay [6], in assay [7] and in assay [8] was “inactive” in each case. The Potency result in assay [9], in assay [10], in assay [11], in assay [18], in assay [12] and in [13] was “inactive” each time. In addition, the Potency entry in [14], in [16], in [17] and in assay [20] was “inactive” in each case. Besides, the result in assay [4] and in assay [5] was inactive.
